Results published in PubChem BioAssay AID2546 (National Center for Advancing Translational Sciences (NCATS), 2010).
Several values for one entry are separate records, joined by “and”; a condition that tells them apart may be missing. Equal values may be shown once. About 11,000 (3.5%) of roughly 310,000 compounds were called active. Where a call stands in place of a potency, no number is given. Another 8% or so got no clear call; they are omitted. The full list was thinned out, with actives kept by preference. Unmarked numbers belong to inactive results. Calls come from the whole dose curve; as a rule, active = well fitted inhibition curve with a large enough effect; inconclusive = small, poorly fitted or top-dose-only effect, or effect the other way; inactive = flat fitted curve, though single readings scatter.

Experiment: VP16 counterscreen qHTS for inhibitors of ROR gamma transcriptional activity;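 note: Gal4-VP16 expression switched on by copper sulfate through the metallothionein promoter; nearly all actives have a fitted effect of over 50% in size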
Conditions: Drosophila S2 Gal4-VP16 UAS-luciferase, luminescence, 20 h; series mostly up to 53.6 µM
Potency is the fitted concentration of half-maximal effect.

| SMILES | Potency | activity, negative = inhibition |
| --- | --- | --- |
| Cn1c(-c2ccco2)nc2cc3ccccc3cc21 | 11.2 µM (active) |  |
| COc1ccc(/C=N/NC(=O)c2ccccc2)cc1OS(=O)(=O)c1ccccc1 | inactive |  |
| Cc1cccnc1CC(C)NC(=O)c1cc(COc2cncc(Cl)c2)on1 (stereo unspecified) | inactive |  |
| Cc1ccccc1NC(=O)CSc1ccc2nnc(-c3ccccn3)n2n1 | inactive |  |
| COc1ccccc1-c1nc(N2CCN(C)CC2)c2ccccc2n1 | inactive |  |
| COc1ccc(C(=O)COC(=O)Cn2cnc3c2c(=O)n(C)c(=O)n3C)c(OC)c1 | inactive |  |
| CC(C)(C)c1ccc(CCC2OCC(CN3CCOCC3)O2)cc1 (stereo unspecified) | 4.47 µM (active) |  |
| COCCN(C(=O)CCC(=O)Nc1nccs1)C(C(=O)NC(C)(C)C)c1ccc(Cl)cc1 (stereo unspecified) | inactive |  |
| Cc1cc(C)c2c(NC(=O)C3CC3)nn(C)c2n1 | inactive |  |
| O=C(Cc1ccccc1)NC(=S)Nc1ccc(N2CCCCC2)cc1 | 3.55 µM (active) |  |
| CCc1ccc(-c2cc(C)no2)cc1S(=O)(=O)NCCc1ccc(S(N)(=O)=O)cc1 | inactive |  |
| Cc1ccc2oc(C(=O)N3CCN(C)C[C@@H]3C(C)C)c(C)c2c1 | inactive |  |
| CSc1c(SCc2ccccc2)cnn(Cc2ccccc2)c1=O | 7.08 µM (active) |  |
| Cc1nc2sccn2c(=O)c1S(=O)(=O)NCCc1ccccc1 | inactive |  |
| C/C(=N/NC(=O)c1ccncc1)c1ccc2c(c1)OCO2 | inactive |  |
| Cc1ccc(CNC(=O)CCS(=O)(=O)c2ccc3c(c2)CC(C)N3C(=O)C2CC2)o1 (stereo unspecified) | inactive |  |
| Cc1cccc(C(=O)Nc2ccccc2N2CCN(c3ccc(F)cc3)CC2)c1 | inactive |  |
| COc1ccc(-c2cn(-c3ccc(OC)cc3)c(=S)[nH]2)cc1 | 1.41 µM (active) |  |
| CC1=NN(Cc2ccccc2)C(=O)/C1=C/c1ccc(N(C)C)cc1 | inactive |  |
| CN(CC1CCCO1)S(=O)(=O)c1ccc(C(=O)Nc2ccc(F)cc2)cc1 (stereo unspecified) | inactive |  |
| O=S(=O)(ON(c1ccccc1)S(=O)(=O)c1ccccc1)c1ccccc1 | inactive |  |
| COc1ccccc1-c1nc(SC)n[nH]1 | inactive |  |

| SMILES | Potency | activity, negative = inhibition |
| --- | --- | --- |
| COC(=O)c1ccc(COC(=O)c2cnc(Cl)c(Cl)c2)cc1 | inactive |  |
| O=C(Nc1ccccc1C(=O)NCCCn1ccnc1)c1ccc(Cl)cc1Cl | inactive |  |
| O=C(c1ccccc1)N1CCC(CC2CC(c3ccc(Cl)cc3)=NO2)(C(=O)NCC2CCCCC2)CC1 (stereo unspecified) | inactive |  |
| COc1ccc(CC(=O)N2N=C(C)CC2(O)C(F)(F)F)cc1 (stereo unspecified) | 8.91 µM (active) |  |
| COc1ccc(NC(=O)CS(=O)(=O)c2ccccc2)cc1 | inactive |  |
| Cc1cccc(OCCC(=O)Nc2ccccc2C(N)=O)c1 | inactive |  |
| O=C(CCCc1ccccc1)NCc1ccccc1 | inactive |  |
| CN1C(=O)/C(=C/c2ccc(C(=O)NC3CCCC3)cc2)Oc2ccccc21 | inactive |  |
| CCn1c(=O)cc(O)c2ccccc21 | inactive |  |
| CN(C)S(=O)(=O)c1ccc(Oc2ccc(S(=O)(=O)N(C)C)cc2)cc1 | 3.16 µM (active) |  |
| COC(=O)c1ccc2c(=O)n(CCN3CCOCC3)c(SCC(=O)Nc3cccc(OC)c3)nc2c1 | inactive |  |
| CCOC(=O)CSc1nc2sc3c(c2c(=O)[nH]1)CC(C)(C)OC3 | inactive |  |
| CCOc1ccc(S(=O)(=O)N2CCC(C(=O)NCc3ccccn3)CC2)cc1Cl | inactive |  |
| COc1ccc(CCNC(=O)c2c(C)nn(-c3ccccc3)c2Cl)cc1 | inactive |  |
| Cc1cc(Cl)ccc1NC(=S)NCCCN1CCCC1=O | inactive |  |
| O=Cc1cn(Cc2ccccc2)nc1-c1cccnc1 | inactive |  |
| COc1cc(OC)c(C(=O)NCc2ccc3c(c2)OCO3)cc1OC | inactive |  |
| CC(=O)N(C)c1ccc(NC(=O)Nc2cccc3ccccc23)cc1 | inactive |  |
| CCc1ccc(S(=O)(=O)Nc2cc3c(cc2N2CCCCC2)n(C)c(=O)c(=O)n3C)cc1 | inactive |  |
| Cc1nc2sc(C(c3ccco3)N3CCOCC3)c(O)n2n1 (stereo unspecified) | inactive |  |
| O=C(CO/N=C/c1ccccc1OC(F)F)NC1CCCC1 | inactive |  |
| CCOC(=O)C1(Cc2ccccc2C)CCCN(C(=O)CCc2c(C)noc2C)C1 (stereo unspecified) | inactive |  |

| SMILES | Potency | activity, negative = inhibition |
| --- | --- | --- |
| COc1cc(OC)cc(C(=O)NCCSCc2ccc(Cl)cc2)c1 | inactive |  |
| O=S(=O)(Cc1cc(Cl)nc(-c2cccnc2)n1)c1ccccc1 | inactive |  |
| COCCNC(=S)N(CCc1c(C)[nH]c2ccc(C)cc12)Cc1cccnc1 | inactive |  |
| O=[N+]([O-])c1c(NCCO)cc(Sc2nc3ccccc3s2)c2nonc12 | 5.01 µM (active) |  |
| Cc1cccn2c(=O)c3cc(C(=O)NCCN4CCOCC4)c(=N)n(Cc4cccnc4)c3nc12 | inactive |  |
| COc1ccc(CNC(=O)c2cc(=O)c3c(C)cc(C)cc3o2)cc1 | inactive |  |
| Oc1cccc(/C=N/Nc2ccc(Cl)nn2)c1O | 2.82 µM (active) |  |
| O=C(Nc1ccc(NC(=O)c2cccs2)cc1)c1ccc2ccccc2c1 | inactive |  |
| Cc1cccc(N=Nc2c(C)[nH]n(-c3ccccc3)c2=O)c1 | inactive |  |
| COC(=O)c1cc(S(=O)(=O)NCC2CCN(Cc3ccc(Cl)cc3)CC2)cn1C | inactive |  |
| COc1ccc(C(CNC(=O)COc2ccccc2OC)N2CCCCC2)cc1 (stereo unspecified) | inactive |  |
| CCOC(=O)C1=C(NC(=S)NC(=O)c2ccccc2)c2ccccc2CC1(C)C | 11.2 µM (active) |  |
| CC(C)(C)c1cc(C(=O)N/N=C/c2ccc([N+](=O)[O-])s2)n[nH]1 | 12.6 µM (active) |  |
| Cc1ccc(NC(=O)C(=O)NCc2ccco2)c(C)c1 | inactive |  |
| COc1ccc(N(C(=O)c2cccnc2)S(=O)(=O)c2ccc(OC)c(OC)c2)cc1 | inactive |  |
| COc1ccc(NC(=O)CCCC(=O)c2ccccc2)cc1 | inactive |  |
| CC(=O)Nc1ccc(NC(=O)[C@@H](NC(=O)c2cccc(C)c2)C(C)C)cc1 | inactive |  |
| CCc1ccc(-c2nc(SCC(=O)NC3CCCC3)n[nH]2)cc1 | 14.1 µM (active) |  |
| CCC1(CC)NC(=O)N(Cc2nc3ccccc3s2)C1=O | 3.55 µM (active) |  |
| Cc1cccc(NC(=O)C2CCCN(C(=O)Nc3ccc(F)cc3)C2)c1C (stereo unspecified) | inactive |  |
| CCN(CC)CCCNC(=O)c1cc2c(=O)[nH]c3ccc(C)cc3c2s1 | inactive |  |
| COc1cc(/C=C/CO)cc(OC)c1O[C@@H]1O[C@H](CO)[C@@H](O)[C@H](O)[C@H]1O | inactive |  |

| SMILES | Potency | activity, negative = inhibition |
| --- | --- | --- |
| Cc1cccc(C)c1NC(=O)C(Cl)C(=O)c1ccccc1 (stereo unspecified) | 22.4 µM (active) |  |
| CC/C(=N\NC(=S)NC(C)C)c1ccc(OC(F)F)cc1 | inactive |  |
| COc1ccc(Nc2nc(=O)[nH]nc2C)cc1 | inactive |  |
| Cc1nc2ccccc2nc1N/N=C/c1ccc(O)cc1O | 15.8 µM (active) |  |
| COc1ccc(-c2nc(CS(=O)(=O)CC(=O)NCc3cccc(Br)c3)c(C)o2)cc1 | inactive |  |
| CCCc1cc(C(=O)Nc2ccc(Cl)cn2)cs1 | inactive |  |
| COc1ccccc1N1CCN(S(=O)(=O)c2ccc3c(c2)NC(=O)CS3)CC1 | inactive |  |
| Cc1noc(C)c1-c1ccc2ncnc(NCc3ccc4[nH]ccc4c3)c2c1 | inactive |  |
| O=C(NNS(=O)(=O)c1ccc([N+](=O)[O-])cc1)C1CCCCC1 | inactive |  |
| CCOC(=O)Cc1csc(NC(=O)CSc2nc(C)cc(=O)[nH]2)n1 | inactive |  |
| CCOC(=O)c1c(NC(=O)C(C)Sc2c[nH]c3ccccc23)sc2c1CCC2 (stereo unspecified) | inactive |  |
| Cc1ccc(/C=N\n2c(-c3ccccc3)n[nH]c2=S)s1 | 8.91 µM (active) |  |
| Cc1ccc(S(=O)(=O)N(CC(=O)Nc2cccnc2)c2ccc(Br)cc2)cc1 | inactive |  |
| CC(C)(C)CC(C)(C)NCC(O)COCCOc1ccc(Br)cc1 (stereo unspecified) | 11.2 µM (active) |  |
| Cc1cc(NC(=O)CSc2nc(=O)cc(N)n2-c2ccc(F)cc2)no1 | inactive |  |
| CCn1c(/C=N/NC(=O)c2ccc(OC)cc2)nc2ccccc21 | inactive |  |
| Fc1cc(F)c2nc(Nc3nc4c(F)cccc4s3)sc2c1 | 7.08 µM (active) |  |
| Cc1cnc(NC(=O)CSc2c(Cl)cccc2Cl)s1 | inactive |  |
| CC(=O)NC(=S)Nc1ccc(NC(=S)NC(=O)c2ccc([N+](=O)[O-])cc2)cc1 | inactive |  |
| COC(=O)c1ccc(N2CCOCC2)c(NC(=O)c2ccc3c(c2)OCCO3)c1 | inactive |  |
| CCOc1cc2[nH]c(=S)n(Cc3ccc(C(=O)NCCOC)cc3)c(=O)c2cc1OCC | inactive |  |
| O=[N+]([O-])c1ccccc1S(=O)(=O)Nc1cccc2cccnc12 | 1.41 µM (active) and 1 µM (active) |  |

| SMILES | Potency | activity, negative = inhibition |
| --- | --- | --- |
| CSCCC(NS(=O)(=O)c1ccc(C)cc1)C(=O)NCCc1c[nH]c2ccccc12 (stereo unspecified) | inactive |  |
| CCN(CC)CCn1c(/N=C/c2cc(Br)ccc2O)nc2ccccc21 | 6.31 µM (active) |  |
| CN1/C(=C\C(=O)c2cccnc2Cl)C(C)(C)c2ccccc21 | inactive |  |
| O=C(COC(=O)c1ccc(F)cc1)Nc1nc2ccc([N+](=O)[O-])cc2s1 | inactive |  |
| CCn1c(=S)sc2c(=O)n(CC(=O)Nc3cccc(Br)c3)c(C)nc21 | inactive |  |
| COc1c(Cl)cc(C(=O)Nc2ccc(Cl)cn2)cc1Cl | inactive |  |
| COCCN(CC(=O)Nc1ccccc1C)S(=O)(=O)c1ccc(S(=O)(=O)N2CCCC2)cc1 |  | -1.46% [at 0.365 µM] |
| COc1ccccc1OCCCC(=O)Nc1ccc2c(c1)OCCO2 | inactive |  |
| Cc1cccc(NC(=S)NC(=O)c2ccc(Br)o2)c1 | inactive |  |
| N#C/C(C(=O)N1CCOCC1)=C1/SC(Cc2ccc(F)cc2)C(=O)N1c1ccccc1 (stereo unspecified) | inactive |  |
| CCOc1cc(C(=S)N2CCOCC2)ccc1OS(=O)(=O)c1ccc(Br)cc1 | inactive |  |
| Cc1cc(Nc2ccc(Cl)cc2)nc(N2CCOCC2)n1 | inactive |  |
| COCCN(CCOC)C(=S)Nc1ccccc1Cl | inactive |  |
| Cc1ccc(NC(=O)NC(=O)c2ccccc2)cc1F | inactive |  |
| C=CCn1c(C)cc(C2=NNC(=NCC)SC2)c1C | 1 µM (active) |  |
| COc1ccc(CN2C(=O)C(C)S/C2=N/N=C/c2ccco2)cc1 (stereo unspecified) | inactive |  |
| CCCCN=C1N/C(=C\c2ccco2)C(=O)N1c1ccccc1 | inactive |  |
| NS(=O)(=O)c1ccc(CCNS(=O)(=O)c2cccc3cccnc23)cc1 | inactive |  |
